PubChem BioAssay (NCATS)
Several values for one entry are separate records, joined by “and”; a condition that tells them apart may be missing. Equal entries are not always repeated. Results filed as inconclusive are left out. Values without a mark were called inactive. Activity calls are given as the source filed them. Calls follow the shape of the dose curve; as a rule, active = well fitted curve in the direction sought with a large enough effect; inconclusive = small, poorly fitted or top-dose-only effect, or another doubt; inactive = no such curve, though single readings can be large or run the other way. Non-standard residues stand in square brackets, D forms with d. Residues, ends and D or L forms follow the SMILES beside them. Orn = NCCC[C@H](N)C(=O)O

Assay: qHTS Assay for Identifying Gametocytocidal Compounds (AID 743244);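 as to max response: actives lower the fluorescent signal which means gametocytes are killed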
Settings: P. falciparum 3D7 stage III-V gametocytes, alamarBlue, 72 h; max response: active compounds read low
Method in brief: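 Viability read-out was resazurin reduction (alamarBlue, 24 h) measured at Ex 525/Em 598 nm. Beforehand, late-stage (III-V) 3D7 P. falciparum gametocytes at 20,000 cells/well were incubated with compound 72 h at 37C under 5% CO2.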
% is scaled to controls: 0 for no effect and ±100 for the full control effect; potency is read from the fitted curve at half-maximal effect.

Structure (SMILES) | max response | Potency
COC(=O)CCC(=O)CN | -0.174% | –
Cc1ccccc1OCC(O)CNCCOc1ccc(C(N)=O)cc1 (stereo not drawn) | 6.36% | –
N[C@H](C(=O)O)[C@@H]1CC(Cl)=NO1 | 8.42% | –
C[C@H](CCC(=O)O)[C@H]1CC[C@H]2[C@@H]3[C@H](O)C[C@@H]4C[C@H](O)CC[C@]4(C)[C@H]3CC[C@]12C | 11% | –
CC(C)C[C@@H]1NC(=O)[C@H](CCCN)NC(=O)[C@H](C(C)C)NC(=O)[C@@H]2CCCN2C(=O)[C@@H](Cc2ccccc2)NC(=O)[C@H](CC(C)C)NC(=O)[C@H](CCCN)NC(=O)[C@H](C(C)C)NC(=O)[C@@H]2CCCN2C(=O)[C@@H](Cc2ccccc2)NC1=O (cyclo(V[Orn]L[dF]PV[Orn]L[dF]P)) | – | 2240 nM (active)
CN1C(=O)CN2CCc3ccccc3C2c2cc(Cl)ccc21 (stereo not drawn) | 0.102% | –
Nc1c(Br)cc(Br)cc1CNC1CCC(O)CC1 (stereo not drawn) | 19% | –
CC1(C)S[C@@H]2[C@H](NC(=O)C(C(=O)O)c3ccsc3)C(=O)N2[C@H]1C(=O)O (stereo partly drawn) | 10.2% | –
C[C@@H]1CCC2[C@@H](C)[C@@H](O)O[C@@H]3O[C@@]4(C)CC[C@@H]1[C@@]23OO4 (stereo partly drawn) | – | 46.9 nM (active)
O=S(=O)(O)c1cc(O)c2c(N=Nc3ccc(Nc4ccccc4)c4c(S(=O)(=O)O)cccc34)cc(S(=O)(=O)O)cc2c1 | -8.84% | –
CC(=O)OC(C)OC(=O)C(C)c1ccc(-c2ccccc2)c(F)c1 (stereo not drawn) | -5.75% and -9.98% | –
C/C1=C2N=C(/C=C3N=C(/C(C)=C4\[N-][C@@](C)([C@@H]5N=C1[C@](C)(CCC(=O)NCC(C)OP(=O)(O)O[C@H]1[C@@H](O)[C@@H](n6cnc7cc(C)c(C)cc76)O[C@@H]1CO)[C@H]5CC(N)=O)[C@@](C)(CC(N)=O)[C@@H]4CCC(N)=O)[C@@](C)(CC(N)=O)[C@@H]\3CCC(N)=O)C(C)(C)[C@@H]/2CCC(N)=O.CC(=O)O.[Co] (stereo partly drawn) | – | 20000 nM (active)
CC(=O)O[C@]1(C(C)=O)CC[C@H]2[C@@H]3CCC4=CC(=O)CC[C@]4(C)[C@@]3(F)[C@@H](O)C[C@@]21C | 11% | –
O=C1C(=O)c2ncccc2-c2cccnc21 | – | 148 nM (active)
CCCCCCCCCCCC[n+]1ccc2ccccc2c1 | – | 1780 nM (active)
CC1(C)S[C@@H]2[C@H](NC(=O)Cc3ccccc3)C(=O)N2[C@H]1C(=O)O | 14.5% | –
Cc1c(C)c2c(c(C)c1O)CC[C@@](C)(CCC[C@H](C)CCC[C@H](C)CCCC(C)C)O2 | 1.54% and 7.72% | –

Structure (SMILES) | max response | Potency
C=CC1=C(C)C2=CC3=NC(=C(CC(=O)[O-])C4=NC(=C(C)C4=C([O-])[O-])C=c4[n-]c(c(C)c4CC)=CC1=N2)C(CCC(=O)[O-])C3C.[Cu+2].[Na+].[Na+].[Na+] (stereo not drawn) | 14.4% | –
NCc1ccccc1CC(=O)N[C@@H]1C(=O)N2C(C(=O)O)=C(CSc3nnnn3CC(=O)O)CS[C@H]12 | 5.62% | –
COc1cc([C@@H]2c3cc4c(cc3[C@@H](O[C@@H]3O[C@@H]5CO[C@@H](C)O[C@H]5[C@H](O)[C@H]3O)[C@H]3COC(=O)[C@H]23)OCO4)cc(OC)c1O | -3.58% | –
C#C[C@]1(O)CC[C@H]2[C@@H]3CCC4=CCCC[C@@H]4[C@H]3C(=C)C[C@@]21CC | -1.95% | –
OCCO[C@@H]1[C@@H](O)[C@H](O)[C@@H](CO)O[C@@H]1O | 18.7% | –
CC1(C)S[C@@H]2[C@H](NC(=O)C(N)c3ccccc3)C(=O)N2[C@H]1C(=O)OC1OC(=O)c2ccccc21 (stereo partly drawn) | 16.4% | –
CCC(=O)NCCC1CCc2ccc3c(c21)CCO3 (stereo not drawn) | 12.4% | –
CNC(C)[C@@H]1CC[C@@H](N)[C@@H](O[C@H]2[C@H](O)[C@@H](O[C@H]3OC[C@](C)(O)[C@H](NC)[C@H]3O)[C@H](N)C[C@@H]2N)O1 (stereo partly drawn) | 5.9% | –
C#C[C@]1(O)CC[C@H]2[C@@H]3CCC4=C/C(=N/O)CC[C@@H]4[C@H]3CC[C@@]21CC | -2.15% | –
CCCC(=O)O[C@]1(C(=O)COC(C)=O)CC[C@H]2[C@@H]3C[C@H](F)C4=CC(=O)C=C[C@]4(C)[C@@]3(F)[C@@H](O)C[C@@]21C | 9.8% | –
CC(C)NCC1CCc2cc(CO)c([N+](=O)[O-])cc2N1 (stereo not drawn) | -6.43% | –
CC(C(=O)O)c1ccc(N2Cc3ccccc3C2=O)cc1 (stereo not drawn) | 8.38% | –
CC(=O)N(CC(C)C(=O)O)c1c(I)cc(I)c(N)c1I (stereo not drawn) | 4.12% | –
CC(C)(C)C1(O)CCN2CC3c4ccccc4CCc4cccc(c43)C2C1 (stereo not drawn) | 10.9% | –
COc1ccc(CCNC[C@H](O)c2ccc(O)cc2)cc1OC | 3.09% | –
CO[C@H]1C=CO[C@@]2(C)Oc3c(C)c(O)c4c(O)c(c5c(nc6cc(C)ccn65)c4c3C2=O)NC(=O)/C(C)=C\C=C[C@H](C)[C@H](O)[C@@H](C)[C@@H](O)[C@@H](C)[C@H](OC(C)=O)[C@@H]1C | – | 12600 nM (active)
